Experimental data taken from PubChem BioAssay (NCI).
This is part of a sample that, as a whole, favours compounds with a hit. Of some 83,000 tested, about 20% had one in any assay.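 Note: values are percent growth. 100 is the growth of untreated cells, values between 100 and 0 indicate rising inhibition; between -100 and 0 indicates cell death.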 Calls of active or inactive are those of the source. Rule for the calls: active = growth percent below 10; inactive = the rest.

Tests used:
Assay in all cases: NCI-60 one-dose screen, 48 h (100 = growth as untreated, 0 = no growth, -100 = all killed)
Conditions in all cases: 10 µM unless noted
[1] = tested on: NCI-H23 lung
[2] = tested on: NCI-H226 lung
[3] = tested on: NCI-H322M lung
[4] = tested on: HOP-62 NSCLC
[5] = tested on: NCI-H460 lung
[6] = tested on: NCI-H522 lung
[7] = tested on: A549/ATCC NSCLC
[8] = tested on: 786-0 renal
[9] = tested on: COLO 205 colon
[10] = tested on: DU-145 prostate
[11] = tested on: K-562 leukemia
[12] = tested on: MALME-3M melanoma
[13] = tested on: MDA-MB-231 breast
[14] = tested on: RXF 393 renal
[15] = tested on: SF-268 CNS
[16] = tested on: SF-295 CNS
[17] = tested on: SF-539 CNS
[18] = tested on: UACC-257 melanoma
[19] = tested on: M14 melanoma

Measured: growth

Nc1c(Cl)cc([N+](=O)[O-])cc1Br
inactive: [1] 93% | [2] 93.7% | [3] 103% | [4] 109% | [5] 114% | [6] 88.1% | [7] 99.6% | [8] 87.8% | [9] 118% | [10] 105% | [11] 99.1% | [12] 107% | [13] 101% | [14] 98.2% | [15] 97.1% | [16] 74% | [17] 114% | [18] 91.3% | [19] 114%

BrC(Br)(Br)c1cnc2ccccc2n1
active: [5] 8.61% | [9] -86.4% | [10] 4.36% | [11] 1.19% | [12] -10.4% | [14] -31.5%
inactive: [1] 64.2% | [2] 21.3% | [3] 74.9% | [4] 60% | [7] 34.6% | [8] 67.7% | [13] 46% | [15] 54.5% | [16] 74.3% | [17] 27.2% | [18] 39.9% | [19] 42.9%

COc1ccc(C(=O)c2cc3c(N)c(C(=O)Nc4cccc(Cl)c4C)sc3nc2C)cc1
active: [5] 6.21% | [6] -8.11% | [9] -26.2% | [10] 9.62% | [11] 2.9% | [17] -10.2% | [19] 5.63%
inactive: [1] 29.3% | [2] 44% | [3] 52.6% | [4] 29.1% | [7] 13.2% | [8] 29% | [12] 54.5% | [13] 15% | [15] 18.4% | [16] 26.5% | [18] 57.6%

CCCCCCCCCCN=C(N)N=C(N)N
inactive: [1] 29.4% | [2] 47.4% | [3] 80.9% | [4] 50.6% | [5] 40.6% | [6] 53% | [7] 70.1% | [8] 26.2% | [9] 32% | [10] 79.1% | [11] 21.3% | [12] 30.4% | [13] 38.8% | [15] 33.1% | [16] 42.8% | [17] 58.5% | [18] 48.5% | [19] 48.2%

COc1ccc(-c2ncc(-c3ccccc3)[nH]2)cc1OC
active: [8] -10.5%
inactive: [1] 101% | [2] 100% | [3] 218% | [4] 112% | [5] 112% | [6] 108% | [7] 110% | [9] 145% | [10] 131% | [11] 93.9% | [12] 260% | [13] 107% | [15] 103% | [16] 88.6% | [17] 100% | [18] 10.5% | [19] 119%

CC(C)(C)OC(=O)N1C/C(=C\c2ccoc2)C(=O)/C(=C/c2ccoc2)C1
inactive: [1] 99.1% | [2] 98.3% | [3] 87.7% | [4] 93.9% | [5] 107% | [6] 78.8% | [7] 102% | [8] 93.8% | [9] 109% | [10] 109% | [11] 29.3% | [12] 92.6% | [13] 109% | [15] 89.5% | [16] 103% | [17] 106% | [18] 95.9% | [19] 94.2%

COc1ccc(/C=C/C(=O)c2ccc(OC)c(OC)c2)cc1O
inactive: [1] 73.1% | [2] 86.3% | [3] 78.6% | [4] 39.7% | [5] 44.2% | [6] 51.9% | [7] 26.4% | [8] 98.2% | [9] 104% | [10] 21% | [11] 14.7% | [12] 90.9% | [13] 73% | [14] 72.1% | [15] 80.7% | [16] 104% | [17] 79.8% | [18] 96.6% | [19] 97.7%

COc1ccc(C(O)c2cc3c(N)c(C(=O)Nc4ccccc4)sc3nc2C)cc1 (stereo not drawn)
active: [5] 3.3% | [6] -55.9% | [9] -58.9% | [10] 2.39% | [11] 3.59% | [13] -11.2% | [16] -13.3% | [17] -25.8%
inactive: [1] 29.7% | [2] 51.1% | [3] 35.4% | [4] 18.8% | [7] 13.4% | [8] 29.3% | [12] 48.5% | [15] 28.3% | [18] 49.4% | [19] 14.3%

CCN(CCNc1cc(OC)cc2cccnc12)CCc1ccccc1
inactive: [1] 78.1% | [2] 86.2% | [3] 108% | [4] 64.9% | [5] 86% | [6] 63.7% | [7] 74.4% | [8] 87.2% | [9] 68.8% | [10] 101% | [12] 108% | [13] 70.7% | [15] 84% | [16] 83.5% | [17] 97.6% | [18] 77.8% | [19] 93.4%
